This passage reports Potency and max response results from PubChem BioAssay (Tox21).

Structures are written as SMILES. Unmarked numbers belong to inactive results. Inconclusive results are not listed. Active and inactive are the calls of the source. Calls follow the shape of the dose curve; as a rule, active = well fitted curve in the direction sought with a large enough effect in the repeat runs; inconclusive = weak or mixed curves; inactive = no such curve, though single readings can be large; an effect the other way counts as inactive or inconclusive.

The nature of test [1]: A CellTox Green Cytotoxicity Assay to monitor cytotoxicity in HEK293 cells - 40 hour (AID 1224871). Also: nearly all actives have a fitted effect of over 45% in size. In short, it runs like this: (§1)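 Fluorescence intensity, read at 0, 8, 16, 24, 32 and 40 h of compound treatment, reflected dye binding to DNA of dead HEK293 cells; compounds (23 nL, DMSO) were added 5 h after plating cells with reagent.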
A short description of test [2]: qHTS RealTime-Glo MT Cell Viability Assay in HepG2 cells - 8 hour (AID 1224873). Also: nearly all actives have a fitted effect of over 55% in size. In short, it runs like this:
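HepG2 cells mixed with RealTime-Glo MT reagents (NanoLuc plus cell-permeant prosubstrate) were seeded at 600 cells/well, incubated 5 h at 37 C/5% CO2, then pinned with compounds in DMSO; nonlytic luminescence tracked viability during 40 h treatment.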

Test [3] is described as follows: A CellTox Green Cytotoxicity Assay to monitor cytotoxicity in HEK293 cells - 24 hour (AID 1224875). Also: series mostly up to about 77 µM; nearly all actives have a fitted effect of over 45% in size. In short, it runs like this: as §1
Test [4] is described as follows: qHTS RealTime-Glo MT Cell Viability Assay in HepG2 cells - 32 hour (AID 1224877). Also: nearly all actives have a fitted effect of over 55% in size. In short, it runs like this:
(§2)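 qHTS, HepG2, 600 cells/well, RealTime-Glo (NanoLuc + prosubstrate) added with cells; 5 h preincubation; DMSO compound addition; 37 C; luminescence at 0/8/16/24/32/40 h.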

Test [5] in a line: A CellTox Green Cytotoxicity Assay to monitor cytotoxicity in HepG2 cells - 24 hour (AID 1224878). Also: nearly all actives have a fitted effect of over 45% in size. Also: potency is read from the fitted curve at half-maximal effect. In outline: (§3)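 Using 1536-well format, dye-containing HepG2 suspension was seeded, allowed 5 h at 37 C/5% CO2, dosed by pintool with compounds, positive and negative controls, and imaged for fluorescence across 40 h.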
The nature of test [6]: A CellTox Green Cytotoxicity Assay to monitor cytotoxicity in HepG2 cells - 40 hour (AID 1224879). Also: nearly all actives have a fitted effect of over 40% in size. Also: potency is read from the fitted curve at half-maximal effect. In short, it runs like this:
as §3

Test [7] can be described thus: qHTS RealTime-Glo MT Cell Viability Assay in HEK293 cells - 0 hour (AID 1224880). Also: top concentration of the series differs between compounds; nearly all actives have a fitted effect of over 45% in size. In short, it runs like this:
(§4)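 Viable HEK293 cells reduce a cell-permeant prosubstrate; the product diffuses out and is consumed by NanoLuc in the medium to give light. Compounds went in after a 5 h incubation and plates were read over the treatment course.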

A short description of test [8]: A CellTox Green Cytotoxicity Assay to monitor cytotoxicity in HepG2 cells - 0 hour (AID 1224882). Also: nearly all actives have a fitted effect of over 35% in size. Also: potency is read from the fitted curve at half-maximal effect. In outline: as §3
The nature of test [9]: A CellTox Green Cytotoxicity Assay to monitor cytotoxicity in HepG2 cells - 32 hour (AID 1224883). Also: nearly all actives have a fitted effect of over 50% in size. Also: potency is read from the fitted curve at half-maximal effect. In short, it runs like this:
as §3

A short description of test [10]: A CellTox Green Cytotoxicity Assay to monitor cytotoxicity in HEK293 cells - 8 hour (AID 1224884). Also: nearly all actives have a fitted effect of over 35% in size. In short, it runs like this:
as §1

The nature of test [11]: qHTS RealTime-Glo MT Cell Viability Assay in HepG2 cells - 16 hour (AID 1224885). Also: nearly all actives have a fitted effect of over 50% in size. In short, it runs like this:
as §2

Test [12] can be described thus: qHTS RealTime-Glo MT Cell Viability Assay in HEK293 cells - 8 hour (AID 1224887). Also: nearly all actives have a fitted effect of over 50% in size. Also: potency is read from the fitted curve at half-maximal effect. In short, it runs like this: as §4
Test [13] in a line: A CellTox Green Cytotoxicity Assay to monitor cytotoxicity in HEK293 cells - 16 hour (AID 1224888). Also: nearly all actives have a fitted effect of over 35% in size. In short, it runs like this:
as §1

Test [14] is described as follows: qHTS RealTime-Glo MT Cell Viability Assay in HepG2 cells - 0 hour (AID 1224889). Also: nearly all actives have a fitted effect of over 50% in size. In outline:
as §2

Test [15] can be described thus: A CellTox Green Cytotoxicity Assay to monitor cytotoxicity in HepG2 cells - 8 hour (AID 1224890). Also: nearly all actives have a fitted effect of over 45% in size. Also: potency is read from the fitted curve at half-maximal effect. In short, it runs like this: as §3
Test [16] in a line: qHTS RealTime-Glo MT Cell Viability Assay in HEK293 cells - 16 hour (AID 1224872). Also: nearly all actives have a fitted effect of over 50% in size. Also: potency is read from the fitted curve at half-maximal effect. In outline: (§5)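 Assay medium contained NanoLuc luciferase plus cell-permeant prosubstrate, added with HEK293 cells at 600 cells/well. After 5 h at 37 C/5% CO2 compounds were added; plates stayed at 37 C for 40 h with serial luminescence reads.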
The nature of test [17]: qHTS RealTime-Glo MT Cell Viability Assay in HEK293 cells - 40 hour (AID 1224874). Also: nearly all actives have a fitted effect of over 50% in size. Also: potency is read from the fitted curve at half-maximal effect. Conditions: RealTime-Glo luminescence; max response: stronger effect = lower value. In outline:
as §4

Test [18] in a line: A CellTox Green Cytotoxicity Assay to monitor cytotoxicity in HEK293 cells - 32 hour (AID 1224881). Also: nearly all actives have a fitted effect of over 40% in size. In short, it runs like this:
as §1

A short description of test [19]: A CellTox Green Cytotoxicity Assay to monitor cytotoxicity in HepG2 cells - 16 hour (AID 1224876). Also: nearly all actives have a fitted effect of over 45% in size. In outline:
as §3

The nature of test [20]: qHTS RealTime-Glo MT Cell Viability Assay in HEK293 cells - 24 hour (AID 1224886). Also: nearly all actives have a fitted effect of over 50% in size. Also: potency is read from the fitted curve at half-maximal effect. In short, it runs like this:
as §5
% is scaled to controls: 0 for no effect and ±100 for the full control effect.

As to `COc1cc(/C=C/c2ccccc2)oc(=O)c1`, the Potency entry in test [1], in [2], in [3], in test [4], in [5] and in test [6] was “inactive” in each case. Further, the Potency entry in test [7], in test [8], in test [9], in test [10], in [11] and in test [12] was “inactive” in each case. In addition, the Potency entry in [13], in test [14] and in test [15] was “inactive” each time.
As for `O=c1[nH]c(=O)n([C@H]2C[C@H](O)[C@@H](CO)O2)cc1F`, the Potency result in test [16], in test [2], in test [3], in test [4], in [7] and in test [18] was “inactive” in each case. Besides, the Potency entry in test [10], in test [11], in test [12], in [13] and in test [14] was “inactive” in each case. The Potency was 0.601 µM (active) in test [17]; 6.01 µM (active) in [5]; 5.35 µM (active) in test [6]; 5.35 µM (active) in test [8]; 6.01 µM (active) in test [9]; 6.01 µM (active) in test [15].
As to `OC12N=C(c3ccccc3)SC1Cc1cc(Cl)ccc12` (centres undefined), the Potency entry in [1], in test [2], in test [3], in test [19], in test [4] and in [7] was “inactive” in each case. The Potency entry in [18], in [8], in [10], in test [11], in [12] and in test [13] was “inactive” each time. In addition, the Potency entry in test [14] and in [15] was “inactive” throughout.
Take `Cc1ccc(C)cc1`: the Potency entry in [16], in test [2], in test [3], in [4], in test [5] and in test [6] was “inactive” each time. In addition, the Potency entry in test [7], in [18], in [8], in [9], in [10] and in [11] was “inactive” throughout. For the same compound, the Potency result in test [20], in [12], in [13], in [14] and in [15] was “inactive” throughout. For the same compound, the max response in [17] was 12.3%.
As to `CCn1c2ccccc2c2cc([N+](=O)[O-])ccc21`, the Potency result in test [1], in test [3], in test [19], in test [4], in test [5] and in test [6] was “inactive” each time. In addition, the Potency entry in test [7], in [18], in test [8], in [9], in test [10] and in test [13] was “inactive” each time. Moreover, the Potency entry in test [14] and in test [15] was “inactive” each time. The max response in test [17] was -23.8%.
For `CCC(C)n1ncn(-c2ccc(N3CCN(c4ccc(OC[C@H]5CO[C@](Cn6cncn6)(c6ccc(Cl)cc6Cl)O5)cc4)CC3)cc2)c1=O` (some centres undefined), the Potency entry in test [1], in test [2], in [3], in test [19], in [5] and in [6] was “inactive” each time. In addition, the Potency entry in [7], in test [8], in test [9], in test [13], in test [14] and in test [15] was “inactive” each time.
As to `O=S(=O)(O)c1ccccc1/C=C/c1ccc(-c2ccc(/C=C/c3ccccc3S(=O)(=O)O)cc2)cc1`, the Potency entry in [16], in test [2], in test [3], in test [19], in [4] and in test [5] was “inactive” in each case. Further, the Potency entry in test [6], in [7], in test [18], in [8], in test [9] and in test [10] was “inactive” each time. Further, the Potency result in test [11], in test [20], in test [12], in [13], in [14] and in [15] was “inactive” throughout. Further, the max response in [17] is 3.02%.
`CCCCCCCCCCC[C@@H](C[C@@H]1OC(=O)[C@H]1CCCCCC)OC(=O)[C@H](CC(C)C)NC=O`: the Potency in test [16] was 13.4 µM (active); in [17], 6.74 µM (active); in test [6] it was 19 µM (active); in [9] it was 16.9 µM (active); in test [20], 8.49 µM (active). The Potency result in [2], in [3], in test [19], in test [4], in test [5] and in test [7] was “inactive” each time. The Potency result in [8], in test [10], in test [11], in test [13], in test [14] and in [15] was “inactive” throughout.
In the case of `C#C[C@]1(OC(C)=O)CC[C@H]2[C@@H]3CCC4=C[C@@H](OC(C)=O)CC[C@@H]4[C@H]3CC[C@@]21C`, the Potency result in test [2], in test [3], in test [19], in test [4], in test [5] and in test [6] was “inactive” each time. The Potency result in [7], in [8], in test [9], in [10], in test [11] and in test [13] was “inactive” each time. Besides, the Potency entry in test [14] and in test [15] was “inactive” each time. Moreover, the Potency in test [17] and in test [20] was 21.3 µM (active) each time.
In the case of `CCCc1ccc(OCC(=O)N2CCN(C(=O)COc3ccc(CCC)cc3OC)CC2)c(OC)c1`, the Potency in test [16] was 9.52 µM (active); in test [17], 8.49 µM (active); in test [5], 26.8 µM (active); in test [6] it was 21.3 µM (active); in test [9], 23.9 µM (active); in [20], 9.52 µM (active). In addition, in [12], the Potency was 9.52 µM (active). Moreover, the Potency entry in test [3], in [7], in [8], in test [13], in [14] and in test [15] was “inactive” each time.
As to `CCc1oc2ccccc2c1C(=O)c1cc(I)c(O)c(I)c1`, the Potency entry in test [16], in [2], in test [3], in test [19], in test [4] and in test [5] was “inactive” in each case. The Potency entry in [6], in [7], in test [18], in test [8], in test [9] and in [10] was “inactive” in each case. Also, the Potency result in [11], in [20], in test [12], in [13], in test [14] and in test [15] was “inactive” in each case.
For the compound `C#C[C@]1(OC(C)=O)CC[C@H]2[C@@H]3CCC4=C/C(=N/O)CC[C@@H]4[C@H]3CC[C@@]21CC`, the Potency in test [16] is 23.9 µM (active); in test [20], 23.9 µM (active); in test [12], 21.3 µM (active). Moreover, the Potency result in test [2], in test [3], in test [19], in test [4], in test [5] and in [6] was “inactive” throughout. Also, the Potency entry in [7], in test [18], in [8], in [9], in [10] and in test [11] was “inactive” throughout. Moreover, the Potency entry in test [13], in test [14] and in test [15] was “inactive” throughout.
Consider `CN1CCN(Cc2cc(-c3ccc4[nH]c(=O)oc4c3)co2)[C@@H](c2ccc(F)cc2)C1`, for which the Potency entry in [2], in [3], in [7], in [18], in test [8] and in test [13] was “inactive” throughout. Also, the Potency result in [14] and in test [15] was “inactive” each time. For the same compound, the Potency in [5] was 42 µM (active); in test [6], 42 µM (active); in test [9], 42 µM (active); in test [20], 26.5 µM (active).
On to `COc1cccc(OC)c1C(=O)O`, for which the Potency entry in [16], in test [19], in test [4], in [5], in [6] and in test [7] was “inactive” throughout. Further, the Potency entry in test [8], in test [9], in [10], in test [11], in test [20] and in [12] was “inactive” in each case. The Potency result in test [14] and in test [15] was “inactive” throughout. Further, in test [17], the max response was 0.328%.
